An excerpt weighted towards active compounds, which were near 8.8% of everything screened.
HTT ATP protect: Huntington cell model cytoprotection by ATP luminescence | PC12 HTT-Q103 induced, cytoprotection, ATP luminescence, 40 h | 0.14% of 230,000 active | Potency, µM (top dose mostly 56.4 µM), usual class: activators; also: nearly all actives have a fitted effect of over 45% in size
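Cells were plated at 1500 per well in phenol red-free DMEM with 5% equine and 5% calf serum. Tebufenozide (100 nM final) and compounds were added, then ATPlite reagent, and luminescence was read.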
LMNA splice mod: LMNA splicing modulation | HeLa LMNA splicing GFP/RFP minigene ratio, 48 h | Potency, µM (series often up to 46.1 µM), most hits filed as inhibitors | 0.01% of 200,000 active | AID 1487; active = well fitted inhibition curve with a large enough effect in the signal ratio, with a control signal flat, not every such curve was filed as active; inconclusive = small, poorly fitted or top-dose-only effect, or effect the other way, or a change in a side signal; the % refers to the signal ratio
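S3 HeLa cells stably expressing lamin A-EGFP splicing minigene plus DsRed2, 600 cells/well, 48 h compound exposure at 37C. Laser-scanning cytometry; analysed as GFP (500-530 nm)/RFP (575-640 nm) total intensity ratio; 0.5% DMSO vehicle.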
ALDH1A1 block: ALDH1A1 (human) enzyme inhibition. Purified ALDH1A1, NADH fluorescence, propionaldehyde substrate. P00352. Potency, µM (highest dose often 75.3 µM), most hits filed as inhibitors. 7.3% of 220,000 active. AID 1030; active = well fitted inhibition curve with a large enough effect, not every such curve was filed as active; inconclusive = small, poorly fitted or top-dose-only effect, or another doubt; inactive = no such curve, though single readings can be large or run the other way
Target sequence (P00352 whole entry, looked up): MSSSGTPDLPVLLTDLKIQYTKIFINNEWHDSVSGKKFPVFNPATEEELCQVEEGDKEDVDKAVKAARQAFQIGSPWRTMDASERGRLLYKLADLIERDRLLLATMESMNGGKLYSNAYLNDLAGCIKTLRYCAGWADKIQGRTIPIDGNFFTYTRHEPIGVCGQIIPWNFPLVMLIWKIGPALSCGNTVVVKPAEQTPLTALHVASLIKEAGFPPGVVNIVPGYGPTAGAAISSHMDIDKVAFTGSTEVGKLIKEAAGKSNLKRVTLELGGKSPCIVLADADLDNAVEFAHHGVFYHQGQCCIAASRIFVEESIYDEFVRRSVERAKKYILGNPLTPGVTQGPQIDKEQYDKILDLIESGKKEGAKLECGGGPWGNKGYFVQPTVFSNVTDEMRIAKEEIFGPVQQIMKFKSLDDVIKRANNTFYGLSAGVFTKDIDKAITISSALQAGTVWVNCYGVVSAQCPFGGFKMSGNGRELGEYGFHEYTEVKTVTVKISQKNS
HPGD block: blocks human HPGD enzyme activity | P15428 | purified HPGD, NADH fluorescence kinetic, PGE2 substrate | Potency, µM, most hits filed as inhibitors | 4.3% of 150,000 active | AID 894; active = well fitted inhibition curve with a large enough effect, not every such curve was filed as active; inconclusive = small, poorly fitted or top-dose-only effect, or another doubt; inactive = no such curve, though single readings can be large or run the other way
Target sequence (P15428 whole entry, looked up): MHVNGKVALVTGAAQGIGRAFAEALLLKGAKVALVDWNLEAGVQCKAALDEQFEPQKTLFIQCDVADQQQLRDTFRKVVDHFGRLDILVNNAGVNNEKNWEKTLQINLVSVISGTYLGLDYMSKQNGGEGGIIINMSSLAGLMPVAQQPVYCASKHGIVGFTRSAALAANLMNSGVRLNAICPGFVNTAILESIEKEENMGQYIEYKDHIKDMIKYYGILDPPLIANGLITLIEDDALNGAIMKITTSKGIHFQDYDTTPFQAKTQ
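NADH formation kinetics: reaction with 30 uM PGE2 and 1 mM NAD+ (final), 20 nM enzyme, Tris-HCl pH 8 with Tween 20, after 15 min compound preincubation at room temperature. Fluorescence change, last versus first of five reads.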
HTT aggregate: reduces HttQ103-GFP aggregates in PC12 cells; PC12 HttQ103-GFP aggregates, Acumen cytometry, 40 h; Potency, µM (top dose mostly 46.1 µM), actives largely listed as inhibitors; 1.1% of 220,000 active; AID 1688; also: nearly all actives have a fitted effect of over 60% in size
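Aggregate formation scored by laser-scanning cytometer (488 excitation, 500–530 emission) in lysed PC12 cells expressing Q103-GFP after 100 nM tebufenozide induction; library tested in dose series, with ATPLite reagent added in the multiplex.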
A number is an active result; . = inactive; ? = inconclusive; / = not tested or not shown; ! = not confirmed by another sample; [ ] = remark or other dose. Unless noted, calls follow the shape of the dose curve; as a rule, active = well fitted curve in the direction sought with a large enough effect; inconclusive = small, poorly fitted or top-dose-only effect, or another doubt; inactive = no such curve, though single readings can be large; an effect the other way counts as inactive or inconclusive.

SMILES | HTT ATP protect | LMNA splice mod | ALDH1A1 block | HPGD block | HTT aggregate
COc1ccccc1N1CCN(C(=O)c2cc3c(=O)n(Cc4cccnc4)ccc3nc2C)CC1 | / | . | / | / | /
Cc1cc(O)c(C(C)C)cc1N=Nc1ccccc1C(=O)O | .[10 µM] | / | / | / | .[9.22 µM]
COc1cc(SC#N)ccc1N=Cc1c(C)[nH]n(-c2ccc(C)c(C)c2)c1=O | .[10 µM] | ? | 0.28µM | . | .
Cc1noc(C)c1S(=O)(=O)Nc1ccc(C(=O)N2CCCCC2)cc1 | . | . | . | 32µM | ?
COc1ccc(NS(=O)(=O)c2cnc(N)nc2)cc1Cl | / | . | / | / | /
O=C(O)CCc1ccc(-c2cccs2)o1 | . | . | 1µM | 22µM | .
CCC(CC)C(=O)Nc1cccc(-c2nc3ncccn3c2C)c1 | / | . | / | / | /
Brc1ccc(-c2ccc(/C=N/Nc3nc4ccccc4[nH]3)o2)cc1 | .[10 µM] | . | ? | ? | .
CS(=O)(=O)N1CCCC(C(=O)NCCc2ccccc2)C1 (configuration not stated) | . | . | . | . | .
CS(=O)(=O)N(Cc1ccc(C(=O)NCc2ccco2)cc1)c1ccccc1 | . | . | . | 28µM | .
O=C[C@@H]1CCCN1C(=O)[C@@H]1CCCN1C(=O)OCc1ccccc1 | . | / | 7.94µM | / | /
CC(=O)Nc1ccc(N2CC(C)(C)C2=O)cc1 | / | . | . | / | /
C/C=C/c1ccc(OCCCN2C(=O)NC(C)(C)C2=O)c(OC)c1 | . | . | 14µM | . | .[9.22 µM]
Cc1ccc(C)n1-c1ccc(C(=O)N/N=C/c2ccncc2)cc1 | . | . | 17.8µM | / | .
COc1ccccc1C1(CC(=O)N2CCCCC2)CCOC(C(C)C)C1 (configuration not stated) | . | ? | . | 25µM | .
COc1ccc(C2=C(C)C(=O)N(Cc3ccc(C(=O)NC(C)c4ccccc4)cc3)S2(=O)=O)cc1 (configuration not stated) | / | . | / | / | /
COc1cccc(C2CC(C(F)(F)F)n3ncc(C(=O)NC(C)(C)C)c3N2)c1 (configuration not stated) | . | . | . | . | .
Cc1ccc(NC(=O)CN2CCCN(S(=O)(=O)c3ccc(Br)s3)CC2)cc1 | . | ? | 20µM | . | .
C=C1SC(=Nc2ccccc2Cl)N(C(=O)c2sc3ccccc3c2Cl)C1(C)C | .[10 µM] | / | 23.8µM | / | .[9.22 µM]
CC(C)(C)N1C(=O)[C@H]2[C@@H]3[C@H](O)C=CC(=O)[C@H]3CC[C@H]2C1=O | .[10 µM] | / | .[13.5 µM] | / | /
COc1ccccc1NS(=O)(=O)c1cccc(C(=O)NN=C2CCCC2)c1 | .[10 µM] | / | 13µM | / | ?
COc1ccc(NC(=O)c2cnc(C)cn2)c2ncccc12 | .[10 µM] | . | . | . | 1.8µM
O=C(O)CC1SC(=Nc2ccccc2)N(c2ccccc2)C1=O (configuration not stated) | . | . | . | . | ?
CC1CCN(c2nnc(-n3cccc3CNc3cccc(F)c3)s2)CC1 | / | . | / | / | /
CNC(=S)N/N=C(\C)c1ccc2c(c1)OCCO2 | .[10 µM] | . | 2.82µM | . | .
SMILES | HTT ATP protect | LMNA splice mod | ALDH1A1 block | HPGD block | HTT aggregate
CCOc1ccc(S(=O)(=O)Nc2nc3ccc(OC)cc3s2)cc1 | . | . | . | . | .
CN(C)c1ccc(C(=C2C=CC(=[N+](C)C)C=C2)c2c(O)c(S(=O)(=O)O)cc3cc(S(=O)(=O)O)ccc23)cc1 | .[10 µM] | / | 3.5µM | . | /
CC(C)c1ccc(N2C(=O)N(Cc3cccc([N+](=O)[O-])c3)c3ccccc3S2(=O)=O)cc1 | / | . | / | / | /
c1ccc(-c2cnc(-c3ccc(-c4ncc(-c5ccccc5)o4)cc3)o2)cc1 | .[10 µM] | / | .[13.5 µM] | . | /
COc1ncc2nc(-c3ccc(F)cc3)c(=O)n(C)c2n1 | . | . | ? | / | /
COc1ccc(N2C(=O)CSC23C(=O)N(CC(=O)NCCc2ccccc2)c2ccccc23)cc1 (configuration not stated) | / | . | / | / | /
N#C/C(=C/c1ccncc1)c1nc2ccccc2c(=O)[nH]1 | .[10 µM] | / | / | / | .[9.22 µM]
COc1ccc(CNC(=O)CSCc2c(F)cccc2Cl)cc1 | .[10 µM] | / | 2.2µM | / | .[9.22 µM]
Cc1cc(C)n(C(=O)CNc2ccc(C)c(C)c2)n1 | .[1.9 µM] | ? | 25.1µM | . | .
Cc1ccc(NC(=O)CN2C(=O)c3ccccc3Sc3ccc(C(=O)N4CCOCC4)cc32)cc1C | / | . | / | / | /
O=C(NCc1cn2ccsc2n1)c1c(F)cccc1Cl | . | . | . | 8.91µM | .
O=C(CCCCl)NC(=S)Nc1ccc(CN2CCOCC2)cc1 | .[10 µM] | / | 20µM | / | .[9.22 µM]
O=C1c2ccc3c4c(ccc(c24)C(=O)N1CCCCO)C(=O)N(CCCCO)C3=O | . | ? | ? | / | 5µM
Cc1ccc(Cl)cc1N1CCN(CCCNC(=O)Cn2ncc3c([nH]c4ccccc43)c2=O)CC1 | / | . | / | / | /
O=S(=O)(c1ccc(NC(=S)NCCC(c2ccccc2)c2ccccc2)cc1)N1CCOCC1 | .[10 µM] | ? | 12.6µM | . | ?
NNC(=O)c1ccc(CSc2nc3ccccc3s2)cc1 | . | ? | 3.5µM | / | ?
CC1=C/C(=C\c2ccc3c(c2)OCO3)C(=O)S1 | . | . | ? | . | .
COc1cc(OC)cc(-c2nnc(SCC(=O)N3CCCCC3)o2)c1 | . | . | . | 25µM | .
CCN(CC)S(=O)(=O)c1ccc(N2CCOCC2)c(NC(=O)c2ccc(C#N)cc2)c1 | . | / | 20µM | / | .
C=CCN1C(=O)C(CC(C)C)NC1=S (configuration not stated) | . | / | . | . | .
COc1ccccc1-c1nc(NCc2ccccc2)c2ccccc2n1 | . | ? | . | . | /
COC(=O)CN1C(=O)N/C(=C/c2ccc(OC)cc2)C1=O | . | / | ? | / | .
COc1ccc2c(c1)c(CC(=O)O)c(C)n2Cc1ccc(Cl)cc1 | .[1.9 µM] | ? | 25µM | . | /
O=C(NCC(c1ccco1)S(=O)(=O)c1cccs1)c1ccccc1F (configuration not stated) | / | . | / | / | /
COc1ccc(NC(=S)NCC2CCCO2)c(C)c1 (configuration not stated) | / | . | . | . | .
SMILES | HTT ATP protect | LMNA splice mod | ALDH1A1 block | HPGD block | HTT aggregate
CCc1ccc(S(=O)(=O)NC(=S)Nc2ccccc2)cc1 | ? | / | 32µM | / | .
CCn1c(SCC(=O)OC2CCCCC2)nc2ccccc2c1=O | .[10 µM] | . | ? | . | 0.63µM
O=C(/C=C/c1ccc(S(=O)(=O)N2CCOCC2)cc1)NC(=S)Nc1ccc(Cl)cc1Cl | .[10 µM] | ? | 1.1µM | / | ?
O=[N+]([O-])C(/C=C(\Cl)[N+](=O)[O-])=C(N1CCCCC1)N1CCCCC1 | . | / | 14µM | / | .
CCC1(c2ccccc2)C(=O)NCNC1=O | 1.41µM! | ? | . | . | .
O=C(O)COc1ccc(Br)cc1/C=N/O | .[10 µM] | . | . | . | .
COC(=O)C1=C2SC(C)C(=O)N2C(N)=C(C#N)C1c1ccc(OC)c(OC)c1 (configuration not stated) | . | ? | 13µM | ? | .
